target: E3 ubiquitin-protein ligase XIAP (Homo sapiens) (UniProt P98170); assay: XIAP binders, primary screen, biophysical, small-molecule microarray, fluorescence 635 nm (AID 1181); conditions: small-molecule microarray binding, higher = more signal;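 further: score merges 667 nm emission and signal to noise over triplicate slides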
Sequence (P98170 whole entry, looked up): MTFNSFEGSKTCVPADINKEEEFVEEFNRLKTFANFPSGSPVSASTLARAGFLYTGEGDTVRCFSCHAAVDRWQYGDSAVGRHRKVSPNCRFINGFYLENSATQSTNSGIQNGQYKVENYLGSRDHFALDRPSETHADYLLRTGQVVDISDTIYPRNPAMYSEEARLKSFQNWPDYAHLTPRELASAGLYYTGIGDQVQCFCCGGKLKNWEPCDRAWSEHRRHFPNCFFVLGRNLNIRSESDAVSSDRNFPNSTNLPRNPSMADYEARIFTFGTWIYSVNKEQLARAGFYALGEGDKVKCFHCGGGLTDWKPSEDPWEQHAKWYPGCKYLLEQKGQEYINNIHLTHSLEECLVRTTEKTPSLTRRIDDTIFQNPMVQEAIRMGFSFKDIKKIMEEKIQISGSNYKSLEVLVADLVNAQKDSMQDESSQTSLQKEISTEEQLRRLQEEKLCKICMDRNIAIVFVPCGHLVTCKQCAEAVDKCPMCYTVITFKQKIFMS

| Compound | composite z-score |
| --- | --- |
| COC(=O)[C@]1(Cc2ccccc2CN=[N+]=[N-])N=C(c2ccc(OCCCO)cc2)O[C@@H]1c1ccccc1N=[N+]=[N-] | -0.188 |
| O=C1O[C@H](c2ccccc2)[C@H](c2ccccc2)N2[C@H]1[C@@H](C(=O)O)[C@]1(C(=O)Nc3ccc(C#CC4(O)CCCCCC4)cc31)[C@H]2c1ccccc1OCCO | -0.0666 |
| COCCOC(=O)N1C(=O)[C@@]2(c3ccccc31)[C@H](C(=O)Nc1nc3ccccc3s1)[C@H]1C(=O)O[C@H](c3ccccc3)[C@H](c3ccccc3)N1[C@@H]2c1ccccc1OCCO | 0.0245 |
| [N-]=[N+]=Nc1ccccc1C[C@]1(C(N)=O)COC(c2ccc(OCCCO)cc2)=N1 | 0.396 |
| CCOC(=O)C1=CCC(c2cccn2C(=O)OC(C)(C)C)N(S(=O)(=O)c2ccc(C)cc2)C1 (stereo unspecified) | 0.177 |
| O=C1C2C=CC(C(O)C(c3ccccc3)c3ccccc3)N(Nc3ccccc3F)C2C(=O)N1c1ccccc1 (stereo unspecified) | 0.0617 |
| COc1cc(Cc2cc3c(c(-c4ccccc4)n2)[Si](C(C)C)(C(C)C)OC3)cc(OC)c1OC | -0.305 |
| CC1(C)OB(/C=C\CC(OC(=O)c2ccncc2)c2ccccc2)OC1(C)C (stereo unspecified) | 0.0487 |
| COC(=O)[C@@]1(Cc2ccc(F)cc2)[C@H]2c3cc(C(=O)N(C)C)n(Cc4ccc(C(F)(F)F)nc4)c3C[C@H]2CN1C(=O)c1ccccc1 | 0.109 |
| Cc1ccc(S[C@]2(C(=O)NC(C)C)CC(=O)N(Cc3ccccc3)[C@@H]2c2ccc(CO)cc2)cc1 | -0.177 |
| CN1C(=O)C2C=CC(C(O)c3ccc([N+](=O)[O-])cc3)N(Nc3ccccc3)C2C1=O (stereo unspecified) | -0.0476 |
